High-throughput results: PubChem BioAssay, National Center for Advancing Translational Sciences (NCATS)
Sampled rows, rich in hits. Any-hit rate of the full collection: about 8.8%.
ALDH1A1 block: qHTS Assay for Inhibitors of Aldehyde Dehydrogenase 1 (ALDH1A1); Aldehyde dehydrogenase 1A1 (Homo sapiens), P00352; Purified ALDH1A1, NADH fluorescence, propionaldehyde substrate; Potency, µM (highest dose often 75.3 µM), for the others: at the top dose activity, negative = inhibition, hits mostly inhibitors; 7.3% of 220,000 active; AID 1030, 2008; active = well fitted inhibition curve with a large enough effect, not every such curve was filed as active; inconclusive = small, poorly fitted or top-dose-only effect, or another doubt; inactive = no such curve, though single readings can be large or run the other way;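 note: plate controls were no enzyme wells and a reference inhibitor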
Target sequence (P00352 whole entry, looked up): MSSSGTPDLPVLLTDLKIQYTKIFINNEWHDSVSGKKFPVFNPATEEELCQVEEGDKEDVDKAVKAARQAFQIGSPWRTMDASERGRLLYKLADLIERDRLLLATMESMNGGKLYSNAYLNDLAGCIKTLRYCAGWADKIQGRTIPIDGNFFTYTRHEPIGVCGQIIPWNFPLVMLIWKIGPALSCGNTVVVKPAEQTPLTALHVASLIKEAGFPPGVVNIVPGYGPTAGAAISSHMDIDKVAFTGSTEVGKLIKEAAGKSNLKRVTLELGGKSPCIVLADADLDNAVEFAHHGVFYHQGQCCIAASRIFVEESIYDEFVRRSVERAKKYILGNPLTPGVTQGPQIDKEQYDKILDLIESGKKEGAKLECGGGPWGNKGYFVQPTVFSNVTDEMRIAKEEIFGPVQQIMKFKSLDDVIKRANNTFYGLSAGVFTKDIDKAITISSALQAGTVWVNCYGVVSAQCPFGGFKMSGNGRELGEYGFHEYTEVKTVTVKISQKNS
HTT aggregate: qHTS Multiplex Assay to Identify Dual Action Probes in a Cell Model of Huntington: Aggregate Formation (GFP) | 1.1% of 220,000 active | PC12 HttQ103-GFP aggregates, Acumen cytometry, 40 h | Potency, µM (titrated, usually from 46.1 µM), inactives show at the top dose activity change, negative = inhibition, hits mostly inhibitors; note: % is set by controls: 0 for no effect and ±100 for the full control effect; nearly all actives have a fitted effect of over 60% in size
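Ecdysone-promoter PC12 model expressing HTT exon 1 Q103 fused to GFP, induced by tebufenozide at 100 nM final. Compounds titrated; aggregates sized 1–25 µm scored on a 488 nm laser cytometer.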
HPGD inh: qHTS Assay for Inhibitors of HPGD (15-Hydroxyprostaglandin Dehydrogenase); 4.3% of 150,000 active; purified HPGD, NADH fluorescence kinetic, PGE2 substrate; Potency, µM, for the others: top-dose activity change, negative = inhibition, actives largely listed as inhibitors; 15-hydroxyprostaglandin dehydrogenase [NAD(+)] (Homo sapiens), P15428; active = well fitted inhibition curve with a large enough effect, not every such curve was filed as active; inconclusive = small, poorly fitted or top-dose-only effect, or another doubt; inactive = no such curve, though single readings can be large or run the other way; note: % is set by controls: 0 for no effect and ±100 for the full control effect
Target sequence (P15428 whole entry, looked up): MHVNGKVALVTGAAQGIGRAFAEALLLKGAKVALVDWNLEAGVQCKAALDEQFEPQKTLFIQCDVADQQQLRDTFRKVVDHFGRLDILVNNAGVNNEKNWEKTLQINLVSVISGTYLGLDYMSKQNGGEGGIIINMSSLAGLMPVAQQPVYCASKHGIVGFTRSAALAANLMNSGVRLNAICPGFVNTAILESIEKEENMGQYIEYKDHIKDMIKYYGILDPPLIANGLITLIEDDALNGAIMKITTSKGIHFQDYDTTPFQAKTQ
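NADH formation kinetics: reaction with 30 uM PGE2 and 1 mM NAD+ (final), 20 nM enzyme, Tris-HCl pH 8 with Tween 20, after 15 min compound preincubation at room temperature. Fluorescence change, last versus first of five reads.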
HTT ATP protect: qHTS Multiplex Assay to Identify Dual Action Probes in a Cell Model of Huntington: Cytoprotection (ATP). PC12 HTT-Q103 induced, cytoprotection, ATP luminescence, 40 h. Potency, µM (series often up to 56.4 µM), inactives show cytoprotection (ATP increase), most hits filed as activators. 0.14% of 230,000 active. AID 1471, 2008; note: % of control where 0% means no effect; nearly all actives have a fitted effect of over 45% in size
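Huntington model: PC12 line, ecdysone-inducible HTTQ103 exon1–GFP, tebufenozide 100 nM. Test articles in a dose series. Endpoint luminescence from cellular ATP.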
Lamin A splicing: qHTS Assay for Modulators of Lamin A Splicing | HeLa LMNA splicing GFP/RFP minigene ratio, 48 h | Potency, µM (top dose mostly 46.1 µM), without a hit: at the top dose ratio change, negative = inhibition, usual class: inhibitors | 0.01% of 200,000 active; active = well fitted inhibition curve with a large enough effect in the signal ratio, with a control signal flat, not every such curve was filed as active; inconclusive = small, poorly fitted or top-dose-only effect, or effect the other way, or a change in a side signal; the % refers to the signal ratio; note: % is set by controls: 0 for no effect and ±100 for the full control effect
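S3 HeLa stable clones carrying a lamin A-EGFP splicing minigene plus DsRed2 were seeded at 600 cells/well in Opti-MEM with 2% FBS, pin-dosed and incubated 48 h at 37°C. Acumen cytometry (488 nm) gave the GFP/RFP total-intensity ratio.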
An asterisk follows results filed as active; ? = inconclusive; nt = no result given; ! = not confirmed by another sample; [ ] = another dose, or the depositor's remark. Unless noted, calls come from the whole dose curve; as a rule, active = well fitted curve in the direction sought with a large enough effect; inconclusive = small, poorly fitted or top-dose-only effect, or another doubt; inactive = no such curve, though single readings can be large; an effect the other way counts as inactive or inconclusive. Potency is the fitted concentration of half-maximal effect.

SMILES	ALDH1A1 block	HTT aggregate	HPGD inh	HTT ATP protect	Lamin A splicing
Cc1ccccc1NC(=O)CSc1nnc(-c2ccoc2C)n1CCc1ccccc1	-12.4%	-4.5%	-7.6%	2.4%	-6.6%
COc1ccccc1CN1CC2(CCN(C(=O)c3ccncc3)CC2)C1	-5.0%	nt	-9.9%	34.5%	nt
CN1CCN(NC(=O)CN2C(=O)/C(=C/c3ccccc3Cl)SC2=S)CC1	?	29.4%	12.6µM*	-5.2%[10 µM]	-22.4%
CCOc1cc(CNC(=O)c2ccc3nc(CCc4ccccc4)oc3c2)ccc1OC	nt	nt	nt	nt	-13.2%[46 µM]
Cc1ccc(-n2nnnc2CNC(=O)c2ccccc2S(C)(=O)=O)cc1C	nt	nt	nt	nt	17.0%[46 µM]
c1ccc(OCc2nnc3sc(-c4cccs4)nn23)cc1	3.55µM*	-16.5%	8.91µM*	-8.6%[10 µM]	-2.3%
CCSc1nnc(NC(=O)c2nn(C(C)C)c(=O)c3ccccc23)s1	25.1µM*	?	-15.9%	7.2%[10 µM]	-10.3%
CCS(=O)(=O)N1CC(=O)N(c2cccc(Cl)c2C)C(C)(C(=O)NC2CCCCC2)C1 (stereo not given)	nt	nt	nt	nt	-10.4%[46 µM]
Cc1c(C=O)c2ccccc2n1CC(=O)NC(C)c1ccccc1 (stereo not given)	-5.4%	?	nt	-0.9%[10 µM]	-17.3%[46 µM]
CCOc1ccccc1/C=N/NC(=O)c1cccc(S(=O)(=O)N(CC)CC)c1	?	?	nt	-26.0%[10 µM]	nt
O=C(O)C1CC(C2CCCCN2)CN2CCCCC12 (stereo not given)	5.3%	nt	-0.9%	nt	-3.7%
COc1ccccc1CNC(=O)CCn1cnc2ccccc2c1=O	nt	nt	nt	nt	-1.9%[46 µM]
Fc1ccccc1-c1csc(=Nc2cccnc2)n1CCCn1ccnc1	?	35.5µM*	-9.9%	3.2%[10 µM]	-18.3%
S=C(NCc1ccccn1)Nc1ccc(Cl)c(Cl)c1	11.2µM*	-6.0%	15.8µM*	15.3%	4.0%
Cc1ccc(NCc2ccncc2)c(Br)c1	8.4%	-10.9%[9.22 µM]	nt	-6.5%[10 µM]	nt
Cc1ccc(/C([O-])=C(/C(=S)NCCN2CCOCC2)[n+]2ccccc2)cc1[N+](=O)[O-]	22.4µM*	10.8%	nt	2.2%[10 µM]	8.5%[46 µM]
Cc1cc2c(=O)n(Cc3ccco3)c(SCC(=O)c3ccc(Cl)s3)nc2s1	15.8µM*	?	28.2µM*	26.5%	20.2%
CC(=O)Oc1c(C)cc(O)c2ccccc12	-0.6%	14.1µM*	-8.1%	-106.5%	-19.1%
O=C(Nc1ccon1)c1cc2c(s1)CCCC2	-10.6%	-11.8%	28.2µM*	-9.2%[10 µM]	-20.5%
O=C(O)c1cnc(-c2ccccc2)nc1Sc1ccccc1Cl	2.9%	8.3%	14.1µM*	-9.8%	4.0%
O=C(c1ccccc1)c1ccccc1	25.1µM*!	nt	-5.3%	0.6%	nt
Cc1sccc1C1C(C#N)=C(N)SC(N)=C1C#N	10µM*	13.0%	-15.6%	5.0%[1.9 µM]	12.3%
COc1ccc(CCNC(=O)Cn2c(=O)nc(-c3ccccc3)c3cc(Cl)ccc32)cc1OC	nt	nt	nt	nt	-6.0%[46 µM]
COc1cc(NC(=O)CN2CCCN(Cc3cccc(F)c3)S2(=O)=O)cc(OC)c1	nt	nt	nt	nt	-5.1%[46 µM]
C[C@@]12CCC(=O)C=C1CC[C@@H]1[C@@H]2[C@H](O)C[C@]2(C)[C@@H]1CC[C@]2(O)C(=O)CO	-2.1%[20.9 µM]	nt	-1.0%	-44.9%[17.1 µM]	13.5%
SMILES	ALDH1A1 block	HTT aggregate	HPGD inh	HTT ATP protect	Lamin A splicing
CCCC(=O)c1cc(O)c(O)cc1O	?	nt	6.31µM*	-11.6%	nt
CCCCn1nnc(NC(=S)NC(=O)c2ccc(-c3cccc(Cl)c3Cl)o2)n1	3.55µM*	-3.3%	nt	18.3%[10 µM]	-1.2%
O=C(CSc1nc2ccccc2nc1Cc1ccc(Cl)cc1)NCCc1ccccc1	nt	nt	nt	nt	-7.4%[46 µM]
COc1ccc(-c2nc3cnc(N4CCNCC4)nc3n(Cc3cccs3)c2=O)cc1	?	nt	nt	-97.0%	?
O=CNc1ncn[nH]1	4.5%[13.5 µM]	nt	-7.3%	-4.0%[10 µM]	nt
CCOc1ccc(NCc2nnc(SCc3ccccc3Cl)n2-c2ccccc2)cc1	12.6µM*	-21.9%	-14.8%	-47.4%	-5.3%
CN(C)S(=O)(=O)c1cccc(NC(=O)COC(=O)CCOc2ccccc2)c1	-4.9%	4.4%	nt	-36.8%	nt
COc1cccc(-n2c(SCC(=O)N3CCCc4ccccc43)nc3c([nH]c4ccccc43)c2=O)c1	nt	nt	nt	nt	10.6%[46 µM]
CCCCCC(=O)NC(=S)Nc1ccc2oc(=O)ccc2c1	7.08µM*	5.3%	nt	3.8%[10 µM]	30.9%[46 µM]
CCN(CC)c1ccc(C=C2C(=O)OC3(CCCCC3)OC2=O)cc1	0.178µM*	24.7%	nt	-32.2%	?
COc1ccc(C2CC(=O)c3c(C)nc(N4CCN(Cc5ccccc5)CC4)nc3C2)cc1OC (stereo not given)	25.1µM*	?	-16.4%	3.3%[0.074 µM]	?
COC(=O)N1C(/C=C/c2ccc3c(c2)OCO3)=Cc2ccccc2C1CC(C)=O (stereo not given)	?	nt	?	-4.1%[10 µM]	?
CC(C)(C)c1[nH]nc2c1C(C1C=CCCC1)C(C#N)=C(N)O2 (stereo not given)	?	26.2%[9.22 µM]	-3.9%	-1.5%	-5.8%
O=C1/C(=C\c2ccco2)SC(=S)N1Cc1ccccc1	14.1µM*	11.2%	-21.4%	9.8%	?
[O-][n+]1c2c(c3c4non(O)c4ccc31)CCCC2	-12.0%	?	7.94µM*	-40.9%	?
Cc1cccc(S(=O)(=O)N2CCC(CO)(Cc3ccccc3)CC2)c1	20µM*	16.4%[9.22 µM]	nt	14.1%[10 µM]	-4.0%[46 µM]
CC(Sc1nnc(-c2ccccc2)c(-c2ccccc2)n1)C(=O)N1CCc2ccccc21 (stereo not given)	7.08µM*	2.2%	nt	17.3%[10 µM]	-22.5%
Cc1snc2sc(C(=O)c3ccc(Br)cc3)c(N)c12	6.0%	-16.7%	-10.8%	-9.1%	8.8%
O=S(=O)(NCC(c1cccs1)S(=O)(=O)c1ccccc1)c1ccc(F)cc1 (stereo not given)	nt	nt	nt	nt	-11.0%[46 µM]
O=C(Nc1cccc(O)c1)c1ccccc1[N+](=O)[O-]	-7.9%	-15.0%	nt	-23.6%	nt
CCCn1c2ccccc2c2cnn(CC(=O)N3CCC(C(=O)OCC)CC3)c(=O)c21	nt	nt	nt	nt	8.0%[46 µM]
CC(C)OCC1CC(CC(=O)Nc2ccc([N+](=O)[O-])cc2)C(=O)O1 (stereo not given)	-2.0%	1.4%[9.22 µM]	nt	-4.5%[10 µM]	?
Cc1ccccc1CN1CCN(CC(=O)NCc2ccc3c(c2)OCO3)C1=O	12.6µM*	9.6%	-14.7%	-124.4%	?
